Screens (PubChem BioAssay)
This is a sample that favours compounds with a hit; in the whole collection about 7.2% have one here.
A1 inh: caspase 3/7 activation in MEF A1-2A-BIM cells, primary screen, A1 inhibitor project, cell-based, luminescence, HTS. Caspase-Glo 3/7 luminescence, 3 h; percent of clofoctol response, vehicle zero. caspase activation, % (concentration not given with the values). hit rate 0.066% among 330,000. AID 2462, 2010;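 active means over half of replicate activation scores above 10%, or exactly half above 10 with the replicate mean above 10; inconclusive means replicate mean below 10 yet half the replicates above 10; inactive means over half of replicates below 10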
SUMO Mot1 rescue: yeast Mot1-301 growth rescue at high temperature, primary screen, SUMOylation pathway inhibitor project, S. cerevisiae, ATP luminescence, 38.5C | S. cerevisiae Mot1-301 growth rescue; percent above DMSO median, 100 means doubled | growth rescue, % at 18.8 µM | hit rate 1% among 320,000 | AID 2716, 2010;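 active means every valid replicate shows activation above 250% relative to neutral control wells; inactive means the rest, any valid replicate at or below 250%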;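 further: OY570 slx delta 5 strain wells were the positive control but not used for scaling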
VLA-4 inh: inhibition in human VLA-4 binding assay, primary screen, VLA-4 allosteric modulator project, MLPCN library, flow cytometry, VLA-4 expressing cells. Integrin alpha-4 (Homo sapiens), P13612. ligand binding flow cytometry. hit rate 0.2% among 330,000. inhibition, % (about 7 µM as worked out from the volumes in the protocol). AID 2557, 2010; in the data active means inhibition above about 50%
ALR H2O2 inh: inhibitors of human ALR sulfhydryl oxidase, primary screen, biochemical, H2O2 detection, HRP-luminol luminescence, single point; FAD-linked sulfhydryl oxidase ALR (Homo sapiens), P55789; purified ALR, DTT oxidation; inhibition, % (no concentration beside the values); hit rate 3.8% among 290,000; AID 485317, 2010;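 active means mean replicate inhibition above about 79%, with every replicate also reaching it, limit read from the data; inconclusive means only one of the two criteria met; inactive means mean below limit and not every replicate reaching it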
Target sequence (P55789 whole entry, looked up): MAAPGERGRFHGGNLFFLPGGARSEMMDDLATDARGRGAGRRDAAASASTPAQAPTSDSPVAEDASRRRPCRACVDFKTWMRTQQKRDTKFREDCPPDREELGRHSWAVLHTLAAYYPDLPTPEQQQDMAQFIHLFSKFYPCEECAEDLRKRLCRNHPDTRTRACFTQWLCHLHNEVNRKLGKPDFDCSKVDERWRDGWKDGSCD
AHR act: AHR activators, primary screen, cell-based, luminescence, luciferase reporter, human | Aryl hydrocarbon receptor (Homo sapiens), P35869 | AHR-responsive luciferase reporter cells | activation, % at 5 µM | hit rate 2.5% among 320,000; in the data active means activation above about 47%;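 further: 0% = vehicle wells and 100% = reference agonist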
Efflux pump inh: inhibitors of Candida efflux pumps in yeast, primary screen, S. cerevisiae, Nile Red, multiplex. hit rate 0.44% among 330,000. S. cerevisiae Candida pump triplex. inhibition, % at 10 µM;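 active means plate passing quality check with inhibition over a set limit, or well fluorescence over plate mean plus 4 SD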;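 further: Nile Red retained in pooled yeast measured as flow cytometry median fluorescence; 0% = buffer negative control and 100% = Enniatin B positive control; higher means more Nile Red kept so more efflux inhibition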
VLA-4 allo CP: retest of VLA-4 allosteric modulators, confirmation, cell-based, cherry-picked plates, U937, HUTS-21 LIBS antibody; shares compounds with VLA-4 inh; U937 cells, HUTS-21 LIBS mAb binding, flow cytometry; LDV ligand present at threefold Kd; inhibition, % at 6.7 µM; hit rate 2% among 1,300; in the data active means inhibition above about 40%;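 further: 0% = ligand without compound and 100% = no ligand background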
An asterisk follows results filed as active; ? = inconclusive; . = not tested or not shown; ! = not confirmed by another sample.

SMILES	A1 inh	SUMO Mot1 rescue	VLA-4 inh	ALR H2O2 inh	AHR act	Efflux pump inh	VLA-4 allo CP
O=C(OCCN1C(=O)c2ccccc2C1=O)c1ccco1	0	-8	5	0	-2	0	.
Cc1ccc(C)c(OC(=O)c2cccc(S(=O)(=O)N3CCN(C)CC3)c2)c1	0	121	-6	2	-2	4	.
COc1ccccc1/C=N/NC(=O)CCn1cnc2ccccc21	-1	95	58*	-4	34	0	-1
Cc1cc(C)cc(NC(=S)NCc2cccn2C)c1	0	53	20	-18	2	0	.
CCn1c(/C=N/Nc2ccc(C(=O)O)cc2)nc2ccccc21	-5	28	47	18	9	0	12
CC(OC(=O)c1ccccc1O)C(=O)Nc1cccc(Cl)c1 (stereo not given)	-1	-12	6	.	3	0	1
O=C(Nc1ccccc1)c1cc(S(=O)(=O)N2CCCCC2)ccc1N1CCOCC1	.	.	19	.	-1	0	0
NC(=O)c1ccccc1NC(=O)c1cc(S(=O)(=O)N2CCCCC2)ccc1N1CCOCC1	0	-8	6	.	2	0	-4
COc1ccccc1NC(=O)c1c(C)oc2c1CCCC2	1	19	93*	4	60*	0	4
O=C(CCCN1C(=O)c2cccc3cccc(c23)C1=O)Nc1nccs1	0	69	16	-7	2	0	.
Nc1ncnc2nc[nH]c12	2	-3	58*!	-5	1	0	-9
COCCCN(CC(=O)NCc1ccccc1)S(=O)(=O)c1ccc(C)cc1	0	27	13	17	2	0	4
Cc1cc(=O)oc2cc(OC(C)C(=O)NCCCN3CCCC3=O)c(Cl)cc12 (stereo not given)	0	-2	52*	3	2	0	-3
Cc1ccc(S(=O)(=O)N2[C@@H](c3ccc(C(C)(C)C)cc3)C(C(=O)O)=CC[C@H]2c2cccs2)cc1	.	.	60*	.	2	0	2
O=c1[nH]nc(SCCS(=O)(=O)c2ccc(F)cc2)n1-c1ccc2c(c1)OCCO2	0	9	3	-2	-1	0	.
CC(C)CN(C(=O)COC(=O)c1cccn1C)c1c(N)n(Cc2ccccc2)c(=O)[nH]c1=O	1	17	-7	0	1	4	.
COc1ccc(NC(=O)COC(=O)Cc2coc3cc(OC)ccc23)c(OC)c1	-1	-13	-2	-5	1	0	.
O=C(OCC(=O)N1c2ccccc2Sc2ccccc21)c1ccc[n+]([O-])c1	1	75	15	13	5	0	.
Brc1ccc(C[n+]2ccccc2)cc1	0	7	6	.	2	0	.
CSc1ccc(C(=O)c2[nH]c(=O)[nH]c2C)cc1	2	0	55*	-3	-2	0	0
COc1ccc(NC(=O)N(C)C[C@H]2Oc3ccc(NC(=O)c4ccncc4)cc3C(=O)N([C@H](C)CO)C[C@@H]2C)cc1	0	14	-1	-7	1	0	.
CCCCn1c(N2CCCC2)nc2c1c(=O)[nH]c(=O)n2C	4	-11	2	26	-1	0	.
COCCNC(=O)/C(C#N)=C/c1ccc(O)cc1	-7	-57	2	87*	1	0	-1
CC(C)(C)c1ccc(NS(=O)(=O)c2ccc(N)cc2)cc1	1	19	0	10	3	0	4
CCCCN(CCCNC(=O)c1ccc2nc(N3CCOCC3)sc2c1)Cc1ccccc1	0	110	-112	-4	32	0	10
SMILES	A1 inh	SUMO Mot1 rescue	VLA-4 inh	ALR H2O2 inh	AHR act	Efflux pump inh	VLA-4 allo CP
O=c1[nH]cnc2c1nc(SCc1ccccc1)n2C1OC(CO)C(O)C1O (stereo not given)	-1	9	51*	.	-4	0	8
C=CCn1c(SCC(=O)Nc2c(C)n(C)n(-c3ccccc3)c2=O)nc2ccccc2c1=O	2	-8	52*	.	-1	0	3
COC(C(=O)Nc1ccnn1C1CCN(C(=O)c2ccc(C)cc2)CC1)c1ccccc1 (stereo not given)	0	-1	3	-2	0	0	.
Cc1ccc(CN2C(=O)CSC2c2ccc(F)cc2)cc1 (stereo not given)	0	0	5	-10	1	0	.
Cc1noc(C)c1CSc1ncnc2sc3c(c12)CCCCC3	0	5	42	-2	4	0	0
COc1ccc(C(=O)N/N=C\c2coc3ccc(Cl)cc3c2=O)cc1	1	-12	-11	0	3	0	.
COc1ccc([C@H]2C(C(=O)O)=C[C@@H](C(C)(C)C)N2S(=O)(=O)c2ccc(C)cc2)cc1OC	.	.	40	.	0	0	1
O=[N+]([O-])c1cccc(N=NN(CCO)c2cccc([N+](=O)[O-])c2)c1	-1	30	14	-2	-2	0	.
O=C(c1ccc2nc(N3CCCCC3)sc2c1)N1CCN(c2ccccn2)CC1	1	-4	49	-3	9	0	8
Cc1ccnc2c(N3C(=O)C4C5c6ccccc6C(c6ccccc65)C4C3=O)cccc12 (stereo not given)	0	43	-6	-12	3	0	.
COc1ccc(CNc2nc3ccccc3n2Cc2ccc(Cl)cc2)cc1OC	1	-3	9	5	-1	0	.
CCOc1ccc(NC(=S)N2CCc3cc(OC)c(OC)cc3C2COc2ccc3c(C)cc(=O)oc3c2)cc1 (stereo not given)	1	-7	-14	-2	2	0	.
Cc1ccccc1NC(=S)NC(=O)COc1ccccc1C	1	-11	5	9	-2	0	.
CC(C)N1CC2=C(C1=O)C(c1ccc(O)cc1)NC(=O)N2C (stereo not given)	0	12	8	4	0	0	.
COc1ccc(-c2csc(NC(=O)CSc3n[nH]c(C)n3)n2)cc1	0	-10	-8	.	12	0	.
CCCCN(CCCC)CCn1cnc2c([nH]c3ccc(OC)cc32)c1=O	-1	-10	-4	35	12	0	-12
